Assay outcomes deposited in PubChem BioAssay by National Center for Advancing Translational Sciences (NCATS).
CHX counter = Cycloheximide Counterscreen for Small Molecule Inhibitors of Shiga Toxin; actives 12% (n = 300,000); AID 2314, 2010; cell reporter, cycloheximide protein synthesis inhibition counterscreen; max response, %; in the data active = max response mostly above about 13%, no sharp cut-off; inactive = mostly below about 14%; note: read at 38.3 µM for the half of the compounds with a filed dose
HCV inh = qHTS Assay for Inhibitors of Hepatitis C Virus (HCV). Potency, µM (titrated, usually from 41.8 µM), most hits filed as inhibitors. Huh7.5.1 HCVcc-Cre infection, luciferase reporter, 44 h. actives 3.4% (n = 340,000). AID 651820, 2012; active = well fitted inhibition curve with a large enough effect; inconclusive = small, poorly fitted or top-dose-only effect, or another doubt; inactive = no such curve, though single readings can be large or run the other way
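Cells seeded at 1,000/well and cultured 4 h, then compounds added followed by HCVcc-Cre virus (~0.5 moi). After 44 h further culture, luciferase substrate was added, plates held 15 min at room temperature, and luminescence read for 15 sec.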
Shiga inhibitor = A qHTS for Small Molecule Inhibitors of Shiga Toxin. Vero cells, Shiga toxin protein synthesis inhibition reporter. inhibition, % at 38.7 µM. actives 9.2% (n = 290,000). AID 2315, 2010; in the data active = inhibition mostly above about 28%, no sharp cut-off; inactive = mostly below about 43%
FMDV antiviral = High Throughput Screening for Foot and Mouth Disease Virus Antivirals; FMDV antiviral cell-based qHTS; Potency, µM (titrated, usually from 57.9 µM), most hits filed as inhibitors; actives 1.2% (n = 410,000); calls by dose curve; tested in HEK293T cells; note: read-out not given here; nearly all actives have a fitted effect of over 45% in size
MARV entry inh = qHTS for inhibitors of binding or entry into cells for Marburg Virus | Marburg virus pseudotyped entry inhibition, cell reporter | actives 1.8% (n = 300,000) | Potency, µM (titrated, usually from 37.8 µM), hits mostly inhibitors; calls by dose curve; tested in HEK293 cells
Lassa entry inh = qHTS for Inhibitors of binding or entry into cells for Lassa Virus. actives 1.2% (n = 300,000). Potency, µM (highest dose often 37.9 µM), actives largely listed as inhibitors. Lassa virus pseudotype entry inhibition, cell reporter; calls by dose curve; tested in HEK293 cells; note: nearly all actives have a fitted effect of over 50% in size
Each line names hits and unclear results; the compound was inactive in the other large screens. Rows were chosen to be rich in hits. Some 13% of all compounds tested hit in one or more screens of this group.

Cc1nc2ccccc2nc1Nc1cccc(Cl)c1	HCV inh inconclusive (no result: MARV entry inh, Lassa entry inh)
CN(Cc1ccccc1)C(=O)c1[nH]cnc1C(=O)Nc1ccccc1	HCV inh inconclusive (no result: CHX counter, Shiga inhibitor, MARV entry inh, Lassa entry inh)
CCC(C(=O)Nc1cc(F)ccc1F)n1nc(C)c2c(C)n(-c3ccc(C)cc3)nc2c1=O (centres undefined)	HCV inh 8.9µM, FMDV antiviral inconclusive (no result: MARV entry inh)
CCOC(=O)C(=O)Nc1nnc(C2CCCCC2)s1	none
COc1cccc(NC(=S)N2CCC(c3ccc(C)cc3)C2)c1 (centres undefined)	CHX counter 29.9, Shiga inhibitor 81.9, MARV entry inh inconclusive, Lassa entry inh inconclusive
CCCOC(=O)Nc1nc2ccccc2o1	CHX counter 26, Shiga inhibitor 144
CC(C)(C)c1nnc(NC(=O)CS(=O)(=O)Cc2ccccc2)s1	none
COC(=O)c1ccccc1NC(=O)c1ccc2c(c1)OCCO2	HCV inh 10µM
COc1ccc(NC(=O)NCCCCc2ccccc2)cc1	CHX counter 22.4 (no result: MARV entry inh, Lassa entry inh)
CCOc1ccc(-n2c(/C=C/c3ccccc3)nc3ccccc3c2=O)cc1	none (no result: CHX counter, HCV inh, Shiga inhibitor, MARV entry inh)
COc1ccc(-c2cc(C(F)(F)F)nc(NC3CCCC3)n2)cc1OC	HCV inh 2.2µM, MARV entry inh inconclusive, Lassa entry inh inconclusive
Cc1nn(-c2ccccc2)c(C)c1/C=N/NC(=O)c1cc(C2CC2)[nH]n1	CHX counter 14, MARV entry inh inconclusive
O=C(c1ccco1)N1CCc2[nH]nc(-c3ccc(Cl)cc3)c2C1	HCV inh 11.2µM, FMDV antiviral inconclusive, Lassa entry inh inconclusive
Cc1cccc(N2CCN(S(=O)(=O)c3ccc4c(c3)CCCN4C(=O)C3CCC3)CC2)c1C	HCV inh 14µM, FMDV antiviral inconclusive, Lassa entry inh 6.3µM (no result: MARV entry inh)
COc1ccc(Cl)cc1-c1nc(N)nc(N(C)C)n1	none
COc1cc(CCC(=O)OCC(=O)Nc2ccccc2C(C)C)cc(OC)c1OC	MARV entry inh inconclusive
COC(=O)c1ccc(/C=C/c2nc3ccccc3c(=O)[nH]2)cc1	Shiga inhibitor 51, MARV entry inh inconclusive, Lassa entry inh inconclusive
CCCc1cc(-c2n[nH]c(C(=O)OCC)c2-c2cscn2)c(O)cc1O	HCV inh inconclusive, FMDV antiviral 35µM, MARV entry inh inconclusive, Lassa entry inh inconclusive
CC(=O)OC[C@H]1O[C@H](CC=NO[C@@H](C)c2cc(-c3c(C)cc(C)cc3C)no2)C=C[C@@H]1OC(C)=O	none (no result: CHX counter, HCV inh, Shiga inhibitor, FMDV antiviral, Lassa entry inh)
O=C1N(Cc2cccnc2)C[C@@H]2C[C@@H](c3ccc(-c4ccccc4)cc3)N3CCC[C@@]123	HCV inh inconclusive, FMDV antiviral inconclusive, MARV entry inh inconclusive, Lassa entry inh inconclusive
COc1ccc(CCNC(=O)CCCn2c(=O)c3ccccc3n(CC(=O)Nc3ccc(C)cc3Cl)c2=O)cc1OC	Lassa entry inh inconclusive (no result: CHX counter, HCV inh, Shiga inhibitor)
CCCc1ccccc1OCCNC(C)=O	none
CCOc1cccc(/C=N/N2C(C)CCCC2C)c1O (centres undefined)	CHX counter 30 (no result: MARV entry inh, Lassa entry inh)
Cc1csc(NC(=O)c2cccs2)n1	CHX counter 54.5, Shiga inhibitor 100.4, Lassa entry inh inconclusive
Cc1ccccc1NC(=O)NCCCCc1ccccc1	HCV inh inconclusive, Shiga inhibitor 38.6 (no result: MARV entry inh, Lassa entry inh)
OC(c1ccc(Cl)cc1)C(O)c1nc2ccccc2[nH]1 (centres undefined)	none
COc1ccc(NC(=O)CSc2nc(-c3ccco3)cc(C(F)(F)F)n2)cc1OC	FMDV antiviral inconclusive (no result: CHX counter, HCV inh, Shiga inhibitor)
Cc1ccccc1Nc1nc(N2CCOCC2)nc(N2CCOCC2)n1	MARV entry inh 6.31µM
CCOCCCn1c(=S)[nH]c2cc(C(=O)N3CCC(C(N)=O)(N4CCCCC4)CC3)ccc2c1=O	none
CCCN=C(C)C1=C(O)c2ccccc2C1=O	CHX counter 107.4, Shiga inhibitor 83.9, MARV entry inh inconclusive, Lassa entry inh inconclusive
CSc1ccc(CN2CCC(C)(Oc3cccc(Cl)c3)C2)cc1 (centres undefined)	none (no result: CHX counter, HCV inh, Shiga inhibitor, MARV entry inh, Lassa entry inh)
COc1ccccc1OCC(=O)NC1CC(C)(C)NC(C)(C)C1	none (no result: Lassa entry inh)
